Screens (PubChem)
rat GALR2 ag: activates the rat galanin receptor 2; cell-based GALR2 agonist screen; activation, % at 10 µM; hit rate 0.5% among 16,000; AID 833; in the data active = activation above about 15%
Target sequence (O08726 whole entry, looked up): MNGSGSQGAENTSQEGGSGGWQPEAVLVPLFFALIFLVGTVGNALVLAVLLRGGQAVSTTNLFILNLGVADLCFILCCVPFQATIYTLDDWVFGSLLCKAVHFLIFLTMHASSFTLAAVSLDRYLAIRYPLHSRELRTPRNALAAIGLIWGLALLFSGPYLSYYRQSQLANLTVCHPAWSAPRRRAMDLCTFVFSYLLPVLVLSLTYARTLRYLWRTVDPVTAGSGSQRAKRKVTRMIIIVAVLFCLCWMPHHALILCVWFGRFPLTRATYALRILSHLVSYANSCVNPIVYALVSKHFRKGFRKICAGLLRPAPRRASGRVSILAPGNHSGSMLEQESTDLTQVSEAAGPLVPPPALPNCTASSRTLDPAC
S1P1 ag: S1P1 (human) receptor agonism. P21453. S1P1 agonist cell-based reporter assay. activation, % at 4.5 µM. hit rate 1.5% among 16,000; in the data active = activation above about 80%
PME-1 Maybridge: inhibitors of human PME-1 in Maybridge library. Q9Y570. recombinant PME-1, FP-Rh probe fluorescence polarization. inhibition, % at 9 µM. hit rate 0.5% among 16,000; in the data active = inhibition above about 30%
Starred values were filed as active, the others as inactive. Hits are enriched below; roughly 2.7% of the tested compounds scored in any of these assays.

SMILES	rat GALR2 ag	S1P1 ag	PME-1 Maybridge
O=S(=O)(c1cc(Br)c(Br)s1)N1CCCCC1	-3.5	34.2	2.0
O=C(Oc1cccc2c1CCC2=O)c1ccccc1	-8.2	0.2	-1.6
FC(F)(F)c1ccc(-c2nnc(-c3ccccn3)c(-c3ccccn3)n2)nc1	-6.5	7.1	5.3
COc1ccc(N=Nc2cc(C)c(O)c(CN3CCCCC3)c2)cc1	-6.0	101.4*	2.3
O=C(Oc1cccc2c1C(=O)C=CC2=O)c1ccccc1	-3.4	102.0*	34.5*
O=C(Nn1c(=S)[nH]c2ccccc2c1=O)c1ccco1	-1.0	-23.3	2.9
Cc1cc(C)c(C(=O)Nc2cccnc2)c(CC(C)(C)C(=O)O)c1	-6.0	81.7*	6.6
CSc1sc(C(=O)O)cc1S(=O)(=O)C(C)C	-3.1	2.5	-0.2
COc1nc(C)nc(/N=C/NO)n1	-6.2	-2.8	10.6
N#Cc1c2ccccc2cn1Cc1cccc(Cl)c1	-6.9	92.7*	-3.4
CCOC(=O)/C(C#N)=C/Nc1nc2ccc(C)cc2s1	-5.3	87.1*	9.2
N#Cc1cccc(C(=O)Cc2cccc(Cl)c2)c1	-2.0	-1.1	1.2
Cc1nc(C(=O)NCC(=O)c2cccc(Cl)c2)c(C(F)(F)F)o1	-0.7	91.6*	1.9
O=C(Nc1ccc(-c2nc3ccccc3s2)cc1)Nc1cc(F)cc2c1OCOC2	33.4*	-16.8	-59.4
COc1ccc(CCN2C(=O)CSC2=Nc2ccc(C(C)C)cc2)cc1OC	-8.1	108.2*	-1.7
CCOC(=O)c1sc(N/N=C/c2cccs2)c2c1CC(C)(C)CC2=O	19.3*	3.1	12.6
CCC(C)(C)C1CCc2c(sc(NC(=O)c3ccccc3C(=O)O)c2C#N)C1 (stereo not given)	-4.3	0.7	33.0*
O=C1CNC(=S)N1Cc1cccs1	-3.3	97.7*	-4.7
COc1ccc(N=Nc2ccc(OC)c(OC)c2)cc1OC	-0.1	92.7*	1.1
O=S(=O)(Cc1ccc(Cl)cc1Cl)C1CCCCC1O (stereo not given)	-8.5	0.8	1.6
CCOC(=O)Cn1c(=O)c2ccsc2c2c(C#N)c(SC)sc21	139.3*	-15.2	3.7
N#C/C(=C\N1CCc2ccccc2C1)C(=O)c1cccs1	2.8	12.0	7.0
Cn1cnc([N+](=O)[O-])c1NCCN1CCNC1=O	-8.4	11.4	-3.5
C/C(=N\NC(=S)NC(C)(C)C)c1sc(-c2ncc(C(F)(F)F)cc2Cl)nc1C	18.8*	-22.5	2.0
O=S(=O)(NCCSCc1csc2ccc(Cl)cc12)c1ccc(Cl)cc1	-5.3	90.0*	24.8
SMILES	rat GALR2 ag	S1P1 ag	PME-1 Maybridge
O=C(O)CSCC(=O)Nc1cccnc1	-7.2	1.2	-2.8
NC(=O)C1CCN(S(=O)(=O)c2cc(Cl)sc2Cl)CC1	-7.2	-10.7	0.4
CCn1c(SCC(=O)Nc2sc3c(c2C#N)CCC(C)C3)nnc1-c1cccs1 (stereo not given)	-5.1	-11.7	-4.6
CSc1nc(=O)[nH]n1-c1ccc([N+](=O)[O-])cc1[N+](=O)[O-]	-0.1	-5.1	-2.3
Cc1ccc(S(=O)(=O)NC(=O)N(C)CCc2ccccn2)cc1	-6.1	3.6	-1.7
CCOC(=O)/C(C#N)=C/Nc1ccncc1	-4.4	-5.7	2.4
N#Cc1cccc(NCCN2CCNC2=O)n1	46.8*	-5.4	7.5
O=C1CNC(=S)N1Cc1ccccn1	-3.8	-8.5	5.3
O=C1/C(=C/c2cccs2)CC/C1=C\c1cccs1	6.4	81.2*	0.0
O=C(Nc1ccc(-c2nc3ccccc3s2)cc1)c1ccc2c(c1)CCO2	7.3	-17.8	-18.4
CCOC(=O)CSc1sc(C(=O)OCC)c(-c2cccs2)c1C#N	1.6	-17.1	-7.7
Cc1cc(F)ccc1NC(=S)N/N=C/c1cccs1	-2.8	-24.3	-5.1
Cc1cc(Nc2ccc(F)c(Cl)c2)nc(N)n1	-8.1	-9.9	4.0
O=[N+]([O-])c1c(N2CCOCC2)ccc2nsnc12	55.5*	-2.1	5.4
CC(=O)c1sc(C(C)(C)C)cc1N	-5.0	-14.5	4.9
O=C(O)CS/C=C/c1ccccc1	-5.3	-0.4	4.2
CCOC(=O)NC(=O)c1cn(Nc2ncc(Cl)cc2C(F)(F)F)c(=O)[nH]c1=O	-6.6	-19.2	-0.1
Cn1c(C(F)(F)F)n[nH]c1=S	-8.6	-17.1	2.2
NC(=O)CNC(=O)c1cccc(Cl)c1	-6.6	-22.3	0.9
Nc1nc(SC2c3ccccc3-c3ccccc32)n[nH]1	-1.7	1.3	-3.2
Cc1ccc(S(=O)(=O)Nc2ccc(N3CCOCC3)c(Cl)c2)cc1	-6.0	38.2	5.1
CS(=O)(=NS(=O)(=O)c1ccc(Cl)cc1)c1ccsc1 (stereo not given)	-2.2	5.1	0.3
CSc1sc(C(=O)NCC2CC2)cc1S(=O)(=O)C(C)C	17.1*	-2.8	3.9
CCOC(=O)c1sc(-c2ncc(C(F)(F)F)cc2OCC)nc1C	-2.1	3.5	4.7
COc1ccc(CCN2CC(C(=O)O)CC2=O)cc1OC (stereo not given)	-4.1	-12.4	3.4
SMILES	rat GALR2 ag	S1P1 ag	PME-1 Maybridge
CC(NC(=O)OC(C)(C)C)C(=O)NC(Cc1ccccc1)C(=O)O (stereo not given)	-1.9	15.5	-3.4
N/C(=N\OC(=O)c1ccc2ncsc2c1)c1ccc(Cl)cc1Cl	-4.6	69.3	-10.5
Cn1c(-c2ncc(C(F)(F)F)cc2Cl)n[nH]c1=S	-7.1	92.9*	7.1
N#Cc1ccc(N2CCOCC2)c([N+](=O)[O-])c1	-1.4	0.1	6.4
COc1ccc(/C(C)=N/O)cc1CN1CCCC1	-6.8	-4.9	0.8
N/C(=N\OC(=O)c1cccs1)c1ccc(Oc2ccc(C(F)(F)F)cc2[N+](=O)[O-])cc1	-5.4	42.9	-18.6
CN(CCc1ccccn1)C(=O)c1nccnc1C(=O)O	-4.6	94.5*	-1.2
CN1c2ccsc2C(O)=C(C(=O)Nc2cccc(Cl)c2)S1(=O)=O	-0.7	1.1	0.0
O=C(Nc1ccc2nonc2c1)N1CCOCC1	-8.1	-14.2	4.1
O=C(c1cccs1)N1CCc2ccccc2C1	34.0*	-1.6	5.8
Clc1ccc(N=Cc2c(-c3ccccc3)nc3n2CCS3)cc1	-5.0	5.0	1.7
COC(=O)Cc1nc(-c2ccccc2)oc1C	-5.4	6.7	2.7
COc1ccc(CC(C)=C(C#N)C#N)cc1OC	-2.7	-10.1	0.1
Cn1nc(C(C)(C)C)cc1C(=O)Nc1cccnc1	-7.5	-16.1	-1.2
O=S(=O)(NCc1csc2ccc(Cl)cc12)c1ccc(C(F)(F)F)cc1	9.3	-4.9	-6.1
N#C/C(N=Cc1ccc(Cl)cc1)=C(\C#N)NC(=O)Nc1ccc(OC(F)(F)F)cc1	-12.7	100.5*	-37.0
COc1ccc(C2(O)N=C(C(F)(F)F)NC(SC)=C2C#N)cc1 (stereo not given)	-9.6	9.2	0.2
CS(=O)(=NS(=O)(=O)c1ccc(Cl)cc1)c1ccccc1 (stereo not given)	-0.1	-9.1	41.1*
O=S(=O)(Nc1ccc(F)c(Cl)c1)c1cc(Br)c(Br)s1	-9.7	89.7*	6.6
CCOC(=O)c1sc(N2CCCCC2)c2c1CC(C)(C)CC2=O	0.9	-20.8	3.5
O=C(NCc1ccccc1)C1CC(c2ccc(Cl)cc2)=NO1 (stereo not given)	-3.0	2.2	1.1
N#CC(C(=O)Nc1ccc(Cl)cc1)C(=O)c1cccs1 (stereo not given)	-2.4	34.0	-17.6
O=C(NNC(=O)Nc1ccc(OC(F)(F)F)cc1)Nc1ccc(OC(F)(F)F)cc1	-6.2	-12.2	-30.5
O=C1/C(=C/c2cccs2)CN(Cc2ccccc2)C/C1=C\c1cccs1	-11.5	-19.1	-0.9
